Hit rate of the full screen: of about 89,000 compounds, about 10 (0.01%) were called active. Not shown: some 10% with an inconclusive outcome. No stated cut-off is given here; in the data, active means activity change below about -37% (passing the limit was not always enough); inconclusive means no clear call, values can overlap the other calls; tested in A549 cells. A selection follows.
test: blocks a specific stage of Vaccinia orthopoxvirus infection, primary screen, cell-based, single point (AID 1053133); settings: Vaccinia-infected cells, mCherry/Venus stage reporter fluorescence, stronger effect = lower value, concentration not given here; activity change (Venus): measured here: Venus reporter, other viral stage

SMILES | activity change (Venus) [%] | activity change (mCherry)
CO[C@H]1CN(C)C(=O)c2cc(NC(=O)C3CCC3)ccc2OC[C@H](C)N(CC2CCCCC2)C[C@@H]1C | 3.14 | -9.01% (inactive)
COc1ccc2c3c(n(C)c2c1)[C@H](CO)N(C)CC31CCN(C(=O)Nc2cccc(F)c2)CC1 | -8.96 | -16.1% (inactive)
CC(C)NC(=O)N1CC(=O)N2[C@@H](CO)[C@H](c3ccc(C#CCN(C)C)cc3)[C@@H]2C1 | 7.94 | 9.18% (inactive)
O=C(C[C@H]1C[C@H]2c3cc(NC(=O)Nc4ccc(C(F)(F)F)cc4)ccc3O[C@H]2[C@@H](CO)O1)NCCc1ccccc1 | 9.77 | 6.8% (inactive)
O=C(Nc1ccccc1)N1C[C@@H]2[C@H](c3ccccc31)[C@H](CO)N2C(=O)c1ccccn1 | 5.62 | 10.2% (inactive)
Cc1ccc(S(=O)(=O)N(C)C[C@@H]2Oc3ccc(NS(=O)(=O)c4ccc(F)cc4)cc3CC(=O)N([C@@H](C)CO)C[C@H]2C)cc1 | -2.68 | 2.93% (inactive)
COc1ccccc1NC(=O)N[C@H]1CC[C@H](CCn2cc(-c3cccnc3)nn2)O[C@@H]1CO | 7.22 | -4.31% (inactive)
COc1ccc(-c2cn(CC[C@@H]3CC[C@@H](NC(=O)CCN4CCCCC4)[C@@H](CO)O3)nn2)cc1 | 11.2 | 5.57% (inactive)
O=C(Cc1ccccn1)N[C@@H]1CC[C@H](CCn2cc(-c3ccc(F)cc3)nn2)O[C@@H]1CO | -0.00768 | 11% (inactive)
Cc1ccc(S(=O)(=O)N[C@@H]2CC[C@@H](CCn3cc(C(C)C)nn3)O[C@H]2CO)cc1 | 2.74 | -0.697% (inactive)
COc1ccc2c3c(n(C)c2c1)[C@H](CO)N(C(=O)c1ccc(F)cc1)CC31CCN(C(C)=O)CC1 | 7.75 | 25% (inactive)
COC(=O)C[C@@H]1CC[C@@H]2[C@H](COc3ccc(NC(=O)Nc4cccc(F)c4)cc3C(=O)N2C)O1 | 6.13 | 6.13% (inactive)
CCNC(=O)[C@@H]1[C@@H](CO)[C@@H]2Cn3c(ccc(C4=CCCCC4)c3=O)[C@@H]2N1Cc1ccccc1F | -3.86 | 2.73% (inactive)
O=C(Nc1cc(F)ccc1F)N[C@H]1CC[C@H](CCn2cc(C3CCCC3)nn2)O[C@@H]1CO | -13.1 | -6.78% (inactive)
C[C@H]1CN([C@@H](C)CO)C(=O)c2cc(C3=CCCC3)cnc2O[C@H]1CN(C)C(=O)Nc1ccc(F)cc1 | 6.92 | 7.38% (inactive)
C[C@@H]1CN([C@@H](C)CO)C(=O)c2cc(NC(=O)C3CCCCC3)ccc2O[C@@H](C)CCCCO[C@H]1CN(C)C(=O)Nc1ccc2c(c1)OCO2 | 1.19 | 1.01% (inactive)
CC(C)NC(=O)N1[C@H](C(=O)N2CCc3ccccc3C2)[C@@H](CO)[C@@H]2Cn3c(cccc3=O)[C@@H]21 | 7.39 | 13.3% (inactive)
CCN1[C@@H]2Cn3c(ccc(C4=CCCCC4)c3=O)[C@H]1[C@@H](C(=O)N1CCCCC1)[C@@H]2CO | -4.76 | -0.187% (inactive)
C[C@H]1CN([C@@H](C)CO)C(=O)c2cc(/C=C/c3ccccc3)cnc2O[C@@H]1CN(C)C(=O)NC1CCCCC1 | -19.2 | -26.2% (inactive)

SMILES | activity change (Venus) [%] | activity change (mCherry)
CS(=O)(=O)N1CC(=O)N2[C@@H](CO)[C@@H](c3ccc(C#CCC4CCCC4)cc3)[C@@H]2C1 | -6.84 | -14.6% (inactive)
COc1ccc(CN2[C@@H](CO)[C@@H]3c4ccccc4N(C(=O)Nc4ccccc4)C[C@@H]32)cc1 | -11.3 | -12.7% (inactive)
CCS(=O)(=O)Nc1ccc2c(c1)C(=O)N(C)[C@H]1CC[C@H](CC(=O)NCc3ccccc3F)O[C@H]1CO2 | 8.23 | -6.34% (inactive)
O=C(C[C@H]1C=C[C@H](NC(=O)CC2CC2)[C@@H](CO)O1)NCc1ccccc1 | 4.6 | 4.83% (inactive)
Cc1noc(C)c1NC(=O)N[C@@H]1CC[C@H](CCNC(=O)C2CCC2)O[C@@H]1CO | 3.06 | -10.7% (inactive)
CO[C@H]1CN(C)C(=O)c2ccc(NC(=O)C3CC3)cc2OC[C@@H](C)N(Cc2ccc(F)cc2)C[C@@H]1C | -14.9 | -29.4% (inactive)
CC(=O)N1[C@@H]2Cn3c(ccc(C4=CCCC4)c3=O)[C@H]1[C@@H](C(=O)NC1CCC1)[C@@H]2CO | 2.6 | 11.3% (inactive)
O=C(Cc1cccnc1)N1CC(=O)N2[C@H](CO)[C@H](c3ccc(C#CC4CCCC4)cc3)[C@@H]2C1 | -12.7 | -12.6% (inactive)
O=C(N[C@@H]1CC[C@H](CCn2cc(-c3ccccn3)nn2)O[C@@H]1CO)c1ccccc1 | -0.983 | 0.892% (inactive)
O=C(NC[C@H]1CC[C@H]2[C@H](CN2Cc2cccc(Cl)c2)O1)C1CC1 | 6.08 | 4.96% (inactive)
CN(C)C(=O)c1cccc(-c2ccc3c(c2)[C@@H]2[C@@H](CCN2Cc2nccs2)[C@@H](CO)N3)c1 | -3.17 | -14.5% (inactive)
O=C(C[C@@H]1CC[C@@H]2[C@H](COC[C@H](O)CN2Cc2ccc(F)cc2)O1)NCc1ccncn1 | 9.14 | 13.7% (inactive)
CN1CCN(C(=O)C[C@H]2CC[C@H]3[C@@H](COC[C@H](O)CN3CC3CCCC3)O2)CC1 | -10.7 | -14.5% (inactive)
CCCc1cn(CC[C@@H]2CC[C@@H](NC(=O)CCN3CCCCC3)[C@H](CO)O2)nn1 | 6.3 | 4.68% (inactive)
COc1ccc(-c2cn(CC[C@H]3CC[C@@H](NC(=O)CCN4CCCCC4)[C@H](CO)O3)nn2)cc1 | 12 | 0.142% (inactive)
N#C[C@@H]1[C@H](c2ccccc2-c2cccc(F)c2)[C@@H](CO)N1C(=O)CN1CCOCC1 | 4.69 | 12.6% (inactive)
CO[C@H]1CN(C)C(=O)c2ccc(NC(=O)c3ccccc3F)cc2OC[C@H](C)N(C(=O)c2ccccc2F)C[C@H]1C | 2.58 | -1.92% (inactive)
Cc1cc(C(=O)Nc2ccc3c(c2)C(=O)N(C)[C@@H]2CC[C@@H](CC(=O)NC4CCCC4)O[C@@H]2CO3)no1 | 8.29 | 8.19% (inactive)
O=C(C[C@@H]1CC[C@@H]2[C@H](COC[C@H](O)CN2C(=O)Nc2cccc(Cl)c2)O1)NCCCN1CCOCC1 | 5.06 | 10% (inactive)
